This is an account of results in PubChem BioAssay (NCI).

Some test systems named below: NCI-H23 lung; NCI-H226 lung; NCI-H322M lung; HOP-62 NSCLC; NCI-H460 lung; HOP-92 NSCLC; NCI-H522 lung; A549/ATCC NSCLC; 786-0 renal; COLO 205 colon.
Common to all, as to experiment: NCI-60 one-dose screen, 48 h (100 = growth as untreated, 0 = no growth, -100 = all killed)
What all share (settings): 10 µM

This is part of a sample that, as a whole, favours compounds with a hit. Of some 83,000 tested, about 20% had one in any assay.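 A percent growth of 40 corresponds to 60% growth inhibition; 0 means no net growth; -100 means all cells died. Active threshold: below 10.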 Values without a mark were called inactive. Calls of active or inactive are those of the source.

Turning to `O=c1nc(-c2ccccc2)cc(-c2cc3ccccc3nc2Cl)[nH]1`, the growth with NCI-H23 lung is 33.6%; in the experiment with NCI-H226 lung, 35.6%; in the experiment on NCI-H322M lung, 64.4%; in the experiment on HOP-62 NSCLC it was 42.5%; in the experiment with NCI-H460 lung it was 2.46% (active); in the experiment with HOP-92 NSCLC, 41.8%. The growth with NCI-H522 lung is 51.2%; with A549/ATCC NSCLC, 68.9%; in the experiment on 786-0 renal, -19.8% (active); in the experiment with COLO 205 colon it was 45%.
With `CC(C)(C)Nc1nc2cc(Cl)c(Cl)cc2nc1S(C)(=O)=O`, the growth was -63.6% (active) in the experiment with NCI-H23 lung; -83% (active) with NCI-H226 lung; 98% with NCI-H322M lung; 88.1% in the experiment on HOP-62 NSCLC; 73.1% in the experiment on NCI-H460 lung; -5.25% (active) in the experiment with HOP-92 NSCLC. The growth is -80.6% (active) in the experiment on NCI-H522 lung, 94.1% with A549/ATCC NSCLC, 44% with 786-0 renal and 31.2% with COLO 205 colon.
`Brc1ccc(N/N=C/c2c[nH]c3ccccc23)nc1`: the growth with NCI-H23 lung is 41.1%; in the experiment with NCI-H226 lung, 35.5%; with NCI-H322M lung it was 47.6%; with HOP-62 NSCLC, 32%; in the experiment on NCI-H460 lung it was 9% (active); in the experiment with HOP-92 NSCLC, -28.4% (active). Also, the growth in the experiment with NCI-H522 lung was 24.9%; with A549/ATCC NSCLC, 37.7%; with 786-0 renal, 0.458% (active); in the experiment on COLO 205 colon, 48.8%.
Regarding `CCN1CCN(c2ccc(NC(=O)Nc3ccc(-c4cc(C(=O)NC(C)C)c5ncccc5n4)cc3)cc2C(F)(F)F)CC1`, the growth in the experiment on NCI-H23 lung is -86.3% (active); in the experiment on NCI-H226 lung it was -81.2% (active); with NCI-H322M lung, -66% (active); in the experiment with HOP-62 NSCLC, -87.8% (active); in the experiment on NCI-H460 lung, -40.5% (active); with HOP-92 NSCLC, -77.2% (active). Further, the growth in the experiment on NCI-H522 lung is -86.3% (active); in the experiment with A549/ATCC NSCLC, -87.6% (active); in the experiment on 786-0 renal, -93.6% (active); in the experiment with COLO 205 colon, -78.2% (active).
Turning to `COc1cc2c3c(n(CCCNCCO)c(=O)c2cc1OC)-c1nc2c(cc1C3=O)OCO2`, the growth with NCI-H23 lung is -45% (active); with NCI-H226 lung, -88.5% (active); with NCI-H322M lung it was 16.8%; in the experiment with HOP-62 NSCLC, 0.0851% (active); in the experiment with NCI-H460 lung, -43.9% (active); with HOP-92 NSCLC, 7.23% (active). The growth was 2.99% (active) with NCI-H522 lung, 35.6% with A549/ATCC NSCLC, -25.9% (active) with 786-0 renal and 2.13% (active) with COLO 205 colon.
As to `CN1C(=O)N(C)C2SC(N/N=C/c3ccccc3F)=NC21` (stereo not given), the growth in the experiment on NCI-H23 lung is 76.5%; in the experiment with NCI-H226 lung, 92.4%; with NCI-H322M lung, 97.2%; in the experiment on HOP-62 NSCLC, 68.3%; with NCI-H460 lung it was 58.2%; in the experiment on HOP-92 NSCLC, 124%. Besides, the growth was 46.1% with NCI-H522 lung, 63.1% with A549/ATCC NSCLC, 68.7% in the experiment on 786-0 renal and 100% with COLO 205 colon.
As for `C=C1CCC2C3(C)COC(c4c(F)cccc4F)OC3CCC2(C)C1C/C=C1/C(=O)OCC1O` (stereo not given), the growth is -46.8% (active) in the experiment on NCI-H23 lung; -11.2% (active) with NCI-H226 lung; 37.5% with NCI-H322M lung; -13.7% (active) in the experiment on HOP-62 NSCLC; -22.3% (active) in the experiment with NCI-H460 lung; 4.64% (active) with HOP-92 NSCLC. The growth with NCI-H522 lung is -67.7% (active); in the experiment with A549/ATCC NSCLC, 10.1%; with 786-0 renal it was -77.6% (active); with COLO 205 colon, -35.8% (active).
With `CN(C(=O)c1ccc(C(F)(F)F)cc1C(F)(F)F)c1sc2c(c1C#N)CCC(=O)C2`, the growth was 50% with NCI-H23 lung; 102% in the experiment with NCI-H226 lung; 93.6% in the experiment with NCI-H322M lung; 92% in the experiment with HOP-62 NSCLC; 113% in the experiment on NCI-H460 lung; 80.6% in the experiment with HOP-92 NSCLC. The growth in the experiment with NCI-H522 lung was -59.7% (active); with A549/ATCC NSCLC it was 94.4%; in the experiment on 786-0 renal it was 85.2%; in the experiment with COLO 205 colon, 112%.
Turning to `O=C(Cc1ccc2c(c1)CN(C1CCC(=O)NC1=O)C2=O)NCCc1ccccc1` (stereo not given), the growth in the experiment on NCI-H23 lung is 72.8%; in the experiment on NCI-H226 lung it was 11.4%; with NCI-H322M lung, 22.5%; in the experiment with HOP-62 NSCLC, 0.419% (active); in the experiment on NCI-H460 lung it was 110%; with HOP-92 NSCLC it was -14.1% (active). For the same compound, the growth is 35.4% in the experiment on NCI-H522 lung, 20.3% in the experiment on A549/ATCC NSCLC, 6.47% (active) in the experiment on 786-0 renal and 0.214% (active) with COLO 205 colon.
As to `COc1ccc(-c2ccc(SCC(=O)Nc3ccc(C#N)cc3)nn2)cc1`, the growth with NCI-H23 lung was 79.7%; in the experiment on NCI-H226 lung, 66.9%; in the experiment on NCI-H322M lung, 88.4%; with HOP-62 NSCLC, 64.8%; in the experiment on NCI-H460 lung, 96.4%; in the experiment with HOP-92 NSCLC it was 86.9%. Also, the growth was 87.3% in the experiment on NCI-H522 lung, 96.3% with A549/ATCC NSCLC, 86.4% in the experiment with 786-0 renal and 127% in the experiment with COLO 205 colon.
As for `c1ccc(C(=C(c2ccc(OCCN3CCCCC3)cc2)c2ccc(OCCN3CCCCC3)cc2)C2CCCC2)cc1`, the growth was -81% (active) in the experiment on NCI-H23 lung; -15.5% (active) with NCI-H226 lung; 39.8% in the experiment with NCI-H322M lung; -10.9% (active) with HOP-62 NSCLC; -55.4% (active) with NCI-H460 lung; -61% (active) in the experiment on HOP-92 NSCLC. Further, the growth in the experiment with NCI-H522 lung was -42.2% (active); in the experiment on A549/ATCC NSCLC, -17.9% (active); with 786-0 renal, -33.3% (active); in the experiment on COLO 205 colon it was -92.6% (active).
With `Cc1ccc2nc(-c3ccc(-c4nnc(SCC(=O)Nc5ccc(Cl)cc5)o4)cc3)[nH]c2c1`, the growth is 29.1% in the experiment with NCI-H23 lung; 9.53% (active) with NCI-H226 lung; 27.6% in the experiment on NCI-H322M lung; 61.8% with HOP-62 NSCLC; 6.19% (active) with NCI-H460 lung; 84.9% in the experiment on HOP-92 NSCLC. The growth in the experiment with NCI-H522 lung is 51.1%; with A549/ATCC NSCLC it was 29.1%; with 786-0 renal, 68.5%; in the experiment on COLO 205 colon, 46.1%.
On to `O=C(c1ccc(O)cc1)C1[C@H](c2ccccc2Br)[C@@H](c2ccccc2)NC12C(=O)Nc1ccc(Br)cc12` (stereo not given in full), for which the growth in the experiment with NCI-H23 lung is 46.4%; with NCI-H226 lung, 36.5%; with NCI-H322M lung, 55.6%; with HOP-62 NSCLC it was 53.2%; with NCI-H460 lung, 31.1%; in the experiment on HOP-92 NSCLC, 53.3%. Besides, the growth in the experiment on NCI-H522 lung was 0.143% (active); in the experiment with A549/ATCC NSCLC it was 34.4%; in the experiment on 786-0 renal, 47.8%; in the experiment with COLO 205 colon, 29.7%.
As for `CC(=C(c1ccc(OCCN2CCCCC2)cc1)c1ccc(OCCN2CCCCC2)cc1)c1ccccc1`, the growth was 47.2% in the experiment on NCI-H23 lung; 82.4% in the experiment on NCI-H226 lung; 60.9% in the experiment on NCI-H322M lung; 10.4% in the experiment on HOP-62 NSCLC; 41.6% in the experiment on NCI-H460 lung; 8.69% (active) in the experiment with HOP-92 NSCLC. Besides, the growth is 64.8% in the experiment with NCI-H522 lung, 33.3% in the experiment with A549/ATCC NSCLC, -35.8% (active) in the experiment on 786-0 renal and -83.9% (active) in the experiment on COLO 205 colon.
